Measured values taken from the supplement of paper PMC10849652.
Of roughly 7,900 targets only a part is listed; those with a hit were picked by preference. About 0.6% of all pairs of compound and target were hits.

Each target was assayed with c1cn2cc(-c3ccc4cn[nH]c4c3)nc(Nc3ccc(N4CCOCC4)cc3)c2n1 [entospletinib] (assay: log2 fold change, soluble protein after heating vs DMSO (PISA); higher = thermal stabilisation; K562 cells, 10 uM, 30 min; active = over 0.2 and 3.5 SD of the protein, either way, in both replicates (recomputed)).
How it was run: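 Soluble protein was defined as the supernatant after 21,000xg for 90 min. It came from K562 cells at 2×10^6 cells/mL given 10 μM compound for 30 min, heated in aliquots for 3 min across 48°C-58°C, pooled, and extracted in PBS with 0.5% NP-40 at 4°C, and was quantified by TMTpro 16plex LC-MS/MS with equalised channel sums. Thermal stability against control samples, from duplicates, is reported as log2 fold change.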

UniProt P06454, sequence (P06454 whole entry, looked up): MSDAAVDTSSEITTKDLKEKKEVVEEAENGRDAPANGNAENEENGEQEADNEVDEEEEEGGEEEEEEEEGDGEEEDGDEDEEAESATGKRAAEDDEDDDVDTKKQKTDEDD
UniProt Q9NW08, sequence (Q9NW08 whole entry, looked up): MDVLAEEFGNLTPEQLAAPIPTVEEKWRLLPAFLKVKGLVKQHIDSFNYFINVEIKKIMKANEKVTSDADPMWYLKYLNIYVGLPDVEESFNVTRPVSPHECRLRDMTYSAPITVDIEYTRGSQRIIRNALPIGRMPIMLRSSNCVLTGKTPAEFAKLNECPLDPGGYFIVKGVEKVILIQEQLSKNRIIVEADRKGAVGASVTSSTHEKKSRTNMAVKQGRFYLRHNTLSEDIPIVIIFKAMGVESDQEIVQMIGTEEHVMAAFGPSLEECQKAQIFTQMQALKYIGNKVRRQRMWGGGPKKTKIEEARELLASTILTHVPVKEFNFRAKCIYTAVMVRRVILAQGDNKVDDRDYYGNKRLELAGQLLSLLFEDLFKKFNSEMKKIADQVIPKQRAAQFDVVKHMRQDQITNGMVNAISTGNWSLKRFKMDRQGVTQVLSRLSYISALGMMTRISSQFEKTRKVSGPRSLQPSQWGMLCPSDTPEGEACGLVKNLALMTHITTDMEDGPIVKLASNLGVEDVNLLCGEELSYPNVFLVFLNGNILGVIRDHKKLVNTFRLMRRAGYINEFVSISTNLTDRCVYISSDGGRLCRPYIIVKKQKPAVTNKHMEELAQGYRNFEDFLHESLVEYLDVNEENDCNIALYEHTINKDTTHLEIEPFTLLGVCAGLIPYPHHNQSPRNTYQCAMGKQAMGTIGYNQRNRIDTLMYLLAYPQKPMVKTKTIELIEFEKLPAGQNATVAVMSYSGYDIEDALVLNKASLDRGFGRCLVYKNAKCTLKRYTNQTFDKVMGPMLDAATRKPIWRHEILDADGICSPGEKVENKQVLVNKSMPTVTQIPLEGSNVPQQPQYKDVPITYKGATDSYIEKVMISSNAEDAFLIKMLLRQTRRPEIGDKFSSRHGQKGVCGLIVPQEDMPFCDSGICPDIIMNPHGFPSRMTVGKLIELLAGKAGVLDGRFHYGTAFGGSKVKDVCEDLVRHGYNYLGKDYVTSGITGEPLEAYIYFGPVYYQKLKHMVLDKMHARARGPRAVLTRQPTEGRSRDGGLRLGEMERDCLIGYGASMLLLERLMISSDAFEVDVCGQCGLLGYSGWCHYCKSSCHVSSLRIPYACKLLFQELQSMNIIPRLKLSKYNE
UniProt Q00577, sequence (Q00577 whole entry, looked up): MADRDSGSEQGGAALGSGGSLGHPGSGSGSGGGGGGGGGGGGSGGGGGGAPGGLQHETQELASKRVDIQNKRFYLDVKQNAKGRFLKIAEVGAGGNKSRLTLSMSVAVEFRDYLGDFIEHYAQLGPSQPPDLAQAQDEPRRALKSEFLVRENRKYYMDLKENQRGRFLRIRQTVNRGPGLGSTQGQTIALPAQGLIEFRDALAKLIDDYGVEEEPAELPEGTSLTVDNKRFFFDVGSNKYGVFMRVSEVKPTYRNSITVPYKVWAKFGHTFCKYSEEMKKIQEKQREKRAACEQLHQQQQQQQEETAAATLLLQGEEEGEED
UniProt O43242, sequence (O43242 whole entry, looked up): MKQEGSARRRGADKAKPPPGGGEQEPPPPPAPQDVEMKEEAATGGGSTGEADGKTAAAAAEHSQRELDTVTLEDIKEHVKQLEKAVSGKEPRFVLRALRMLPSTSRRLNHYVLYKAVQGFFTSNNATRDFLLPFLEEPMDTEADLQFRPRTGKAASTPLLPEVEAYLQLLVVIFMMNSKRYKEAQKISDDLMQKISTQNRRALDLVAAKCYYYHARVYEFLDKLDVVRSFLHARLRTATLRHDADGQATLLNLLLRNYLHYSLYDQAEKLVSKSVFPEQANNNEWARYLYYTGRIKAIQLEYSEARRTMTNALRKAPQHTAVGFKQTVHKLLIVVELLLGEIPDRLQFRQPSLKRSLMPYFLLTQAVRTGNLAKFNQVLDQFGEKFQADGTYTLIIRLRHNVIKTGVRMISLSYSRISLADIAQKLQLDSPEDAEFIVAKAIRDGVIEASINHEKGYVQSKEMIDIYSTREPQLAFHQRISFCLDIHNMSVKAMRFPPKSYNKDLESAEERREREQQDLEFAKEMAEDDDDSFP
UniProt O95602, sequence (O95602 whole entry, looked up): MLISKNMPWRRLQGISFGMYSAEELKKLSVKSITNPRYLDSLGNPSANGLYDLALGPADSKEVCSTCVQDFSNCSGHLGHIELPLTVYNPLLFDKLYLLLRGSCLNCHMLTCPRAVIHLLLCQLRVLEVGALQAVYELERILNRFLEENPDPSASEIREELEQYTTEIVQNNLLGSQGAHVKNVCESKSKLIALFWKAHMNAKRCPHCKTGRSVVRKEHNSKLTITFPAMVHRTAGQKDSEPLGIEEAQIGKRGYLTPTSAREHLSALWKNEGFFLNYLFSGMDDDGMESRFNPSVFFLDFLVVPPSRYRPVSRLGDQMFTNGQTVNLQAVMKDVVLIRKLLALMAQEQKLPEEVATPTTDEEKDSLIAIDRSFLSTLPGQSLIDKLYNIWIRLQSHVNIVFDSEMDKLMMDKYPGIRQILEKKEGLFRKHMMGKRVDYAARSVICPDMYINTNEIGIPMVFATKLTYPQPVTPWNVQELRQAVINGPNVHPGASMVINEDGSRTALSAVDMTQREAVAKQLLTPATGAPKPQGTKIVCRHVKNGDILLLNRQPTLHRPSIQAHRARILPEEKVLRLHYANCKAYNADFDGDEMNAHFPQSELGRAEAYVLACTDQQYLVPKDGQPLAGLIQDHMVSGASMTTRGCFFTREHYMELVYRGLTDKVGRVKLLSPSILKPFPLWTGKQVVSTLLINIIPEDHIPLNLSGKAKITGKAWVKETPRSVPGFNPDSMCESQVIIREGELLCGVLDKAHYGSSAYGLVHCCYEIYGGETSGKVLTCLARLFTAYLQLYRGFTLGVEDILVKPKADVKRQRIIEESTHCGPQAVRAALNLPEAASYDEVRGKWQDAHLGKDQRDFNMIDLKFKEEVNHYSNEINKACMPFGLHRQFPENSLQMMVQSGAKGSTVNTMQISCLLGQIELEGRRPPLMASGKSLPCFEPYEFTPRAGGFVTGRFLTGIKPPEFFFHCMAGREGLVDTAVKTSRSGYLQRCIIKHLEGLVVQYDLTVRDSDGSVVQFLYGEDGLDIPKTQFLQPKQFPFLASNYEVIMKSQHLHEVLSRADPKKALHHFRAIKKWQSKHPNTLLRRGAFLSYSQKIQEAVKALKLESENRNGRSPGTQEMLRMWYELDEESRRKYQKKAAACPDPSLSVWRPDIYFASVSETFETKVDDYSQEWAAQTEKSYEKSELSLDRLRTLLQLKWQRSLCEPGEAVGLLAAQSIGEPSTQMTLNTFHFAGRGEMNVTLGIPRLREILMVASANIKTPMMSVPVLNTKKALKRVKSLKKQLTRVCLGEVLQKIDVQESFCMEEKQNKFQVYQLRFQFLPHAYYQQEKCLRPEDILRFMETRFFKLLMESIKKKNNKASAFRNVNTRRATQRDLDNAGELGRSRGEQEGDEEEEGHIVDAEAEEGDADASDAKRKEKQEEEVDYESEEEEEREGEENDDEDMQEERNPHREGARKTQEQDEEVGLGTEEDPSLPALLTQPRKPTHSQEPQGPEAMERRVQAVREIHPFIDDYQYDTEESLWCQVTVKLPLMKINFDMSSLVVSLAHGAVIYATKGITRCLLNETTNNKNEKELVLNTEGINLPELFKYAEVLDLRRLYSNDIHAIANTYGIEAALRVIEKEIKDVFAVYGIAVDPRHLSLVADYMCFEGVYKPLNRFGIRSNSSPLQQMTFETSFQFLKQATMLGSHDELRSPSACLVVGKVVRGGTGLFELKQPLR
UniProt P62333, sequence (P62333 whole entry, looked up): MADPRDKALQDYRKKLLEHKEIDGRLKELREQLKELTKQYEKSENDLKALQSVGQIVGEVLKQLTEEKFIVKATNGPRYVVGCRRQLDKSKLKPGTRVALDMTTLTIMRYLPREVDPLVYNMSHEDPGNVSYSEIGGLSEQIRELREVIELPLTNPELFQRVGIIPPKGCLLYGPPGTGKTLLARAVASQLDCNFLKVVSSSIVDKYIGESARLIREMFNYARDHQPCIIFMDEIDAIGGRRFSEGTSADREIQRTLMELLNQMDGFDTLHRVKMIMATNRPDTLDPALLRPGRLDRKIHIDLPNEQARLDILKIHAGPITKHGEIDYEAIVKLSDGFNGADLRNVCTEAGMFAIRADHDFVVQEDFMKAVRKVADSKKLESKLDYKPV
UniProt Q7Z7A4, sequence (Q7Z7A4 whole entry, looked up): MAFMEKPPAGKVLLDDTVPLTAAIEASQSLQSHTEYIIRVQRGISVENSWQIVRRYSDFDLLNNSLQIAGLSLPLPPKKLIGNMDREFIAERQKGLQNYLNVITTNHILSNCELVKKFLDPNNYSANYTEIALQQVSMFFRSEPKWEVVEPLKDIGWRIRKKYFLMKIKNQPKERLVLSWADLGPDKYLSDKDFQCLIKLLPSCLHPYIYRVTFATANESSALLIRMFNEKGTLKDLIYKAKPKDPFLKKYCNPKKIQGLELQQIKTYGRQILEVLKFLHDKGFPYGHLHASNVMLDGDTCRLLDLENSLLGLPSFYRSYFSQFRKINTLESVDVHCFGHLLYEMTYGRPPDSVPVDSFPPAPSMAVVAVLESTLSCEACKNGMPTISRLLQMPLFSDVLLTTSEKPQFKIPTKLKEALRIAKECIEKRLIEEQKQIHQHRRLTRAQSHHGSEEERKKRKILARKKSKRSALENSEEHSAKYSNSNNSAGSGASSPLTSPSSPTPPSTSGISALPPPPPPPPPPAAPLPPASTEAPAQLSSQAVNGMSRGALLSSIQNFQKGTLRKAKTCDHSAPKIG
UniProt Q6GMV3, sequence (Q6GMV3 whole entry, looked up): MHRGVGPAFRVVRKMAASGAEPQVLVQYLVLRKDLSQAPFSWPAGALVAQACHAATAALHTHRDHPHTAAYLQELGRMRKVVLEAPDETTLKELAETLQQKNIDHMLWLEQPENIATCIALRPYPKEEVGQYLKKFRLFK

log2 fold change, inactive:
PSMD3 (UniProt O43242) 0.049
PURA (UniProt Q00577) 0.176
POGLUT1 (UniProt Q8NBL1) 0.06
PTGFRN (UniProt Q9P2B2) -0.007
PSME4 (UniProt Q14997) -0.003
PLD3 (UniProt Q8IV08) -0.01
PARN (UniProt O95453) -0.06
POLB (UniProt P06746) -0.156
PPP1R35 (UniProt Q8TAP8) -0.04
PCBP2 (UniProt F8VRH0) -0.004
PXK (UniProt Q7Z7A4) 0.009
PCGF2 (UniProt P35227) 0
PSMC6 (UniProt P62333) 0.01
PTMA (UniProt P06454) 0.047
PRKAB2 (UniProt O43741) -0.12
POLR1A (UniProt O95602) -0.057
PARP1 (UniProt P09874) -0.092
PSMB4 (UniProt P28070) -0.009
PRKCB isoform 2 (UniProt P05771) -0.012
PTRHD1 (UniProt Q6GMV3) 0.064
PPM1G (UniProt O15355) 0.094
POLA1 (UniProt P09884) -0.106
PATL1 (UniProt Q86TB9) 0.076
PCK2 (UniProt Q16822) -0.057
PLCG1 isoform 2 (UniProt P19174) 0.021
PPT1 (UniProt P50897) 0.057
PRKCQ (UniProt Q04759) 0.017
PDSS2 (UniProt Q86YH6) -0.152
PI4K2A (UniProt Q9BTU6) -0.011
PTPN23 (UniProt Q9H3S7) -0.031
POLR2M (UniProt Q6EEV4) 0.056
PMM2 (UniProt O15305) -0.194
PCNX1 (UniProt Q96RV3) 0.179
PECAM1 (UniProt P16284) -0.071
PEX11B (UniProt O96011) -0.082
POLR3B (UniProt Q9NW08) 0

log2 fold change, active:
PFAS (UniProt O15067) -0.399
POMK (UniProt Q9H5K3) -0.293
